This note sets out measurements from PubChem BioAssay AID368 (University of Pittsburgh Molecular Library Screening Center, 2006).

Structures are written as SMILES. Out of some 65,000 compounds screened, about 85 (0.1%) were called active. Rule as the data show it: active = inhibition above about 50%; inactive = the rest. What follows is part of a selection rich in actives, with near analogues and random picks from the rest.

For the assay, the target named is M-phase inducer phosphatase 2 (Homo sapiens) (UniProt P30305). In words: inhibitors of Cdc25B phosphatase catalytic domain, primary screen, biochemical, OMFP fluorescence (AID 368). To be noted: recombinant Cdc25B, OMFP fluorescence Ex485/Em525; hits give high values;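 compounds tested at 10 µM final in the well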.
M-phase inducer phosphatase 2 (Homo sapiens), sequence (P30305 whole entry, looked up, the tested form may be a part): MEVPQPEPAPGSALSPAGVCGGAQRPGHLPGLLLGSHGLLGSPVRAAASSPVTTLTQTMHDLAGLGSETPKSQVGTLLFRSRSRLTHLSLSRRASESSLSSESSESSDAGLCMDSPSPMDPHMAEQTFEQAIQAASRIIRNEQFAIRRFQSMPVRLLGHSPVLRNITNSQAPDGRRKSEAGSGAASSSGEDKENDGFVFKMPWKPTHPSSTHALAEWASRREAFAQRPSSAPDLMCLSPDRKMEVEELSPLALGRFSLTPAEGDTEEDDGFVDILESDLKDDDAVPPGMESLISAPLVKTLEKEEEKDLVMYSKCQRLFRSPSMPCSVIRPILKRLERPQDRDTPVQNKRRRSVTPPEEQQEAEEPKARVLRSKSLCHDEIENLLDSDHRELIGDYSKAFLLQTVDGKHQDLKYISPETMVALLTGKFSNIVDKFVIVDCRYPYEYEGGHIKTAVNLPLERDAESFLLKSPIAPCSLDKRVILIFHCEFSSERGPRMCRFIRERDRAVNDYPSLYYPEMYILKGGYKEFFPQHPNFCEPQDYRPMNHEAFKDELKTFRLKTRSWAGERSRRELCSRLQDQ
Broadly, the inhibition is the change of the read-out against control, counted positive when it falls. Turning to `CCOc1cc(N2CCOCC2)c(OCC)cc1NC(=O)COc1cccc2cccnc12`, the inhibition is -6.8% (inactive).
The result for `O=c1c(F)cn(C2CCCO2)c(=O)n1Cc1ccccc1Cl` (stereo not given) reads 1.39% (inactive).
To `O=C(NC1CC2CCCC(C1)N2C(=O)N1CCCCC1)C1CCCCC1` (stereo not given) belongs 0.205% (inactive); to `C=CCNc1nnc(SCC(=O)N2CCCCC2)c2ccccc12`, -10.6% (inactive); to `Cc1cccc(OCc2nnc(SCc3nc4cc(C(F)(F)F)ccc4c(=O)[nH]3)o2)c1`, 4.99% (inactive).
Consider `O=C(O)c1cscn1`, for which the inhibition is 5.38% (inactive).
To `CCOC(=O)c1cccc(NC(=O)C2CCCN(S(=O)(=O)c3cnc[nH]3)C2)c1` (stereo not given) belongs -1.24% (inactive); to `COc1ccccc1NC(=O)CSc1nnc(Cn2nnc(-c3ccccc3)n2)n1-c1ccccc1`, -10.9% (inactive).
The result for `O=C(Nc1cccc(NC(=O)N2CCN(c3ccccc3)CC2)c1)N1CCN(c2ccccc2)CC1` reads 76.4% (active).
The result for `COc1ccc(-c2cc3n(n2)CCc2nc4ccccc4n2-3)cc1` reads -0.418% (inactive); that for `O=C(C1=C(O)C(=O)N(Cc2ccccc2)C1c1cccnc1)c1ccco1` (stereo not given), -7.28% (inactive); that for `O=C(NC1=NCCS1)c1ccc(Cl)s1`, 1.03% (inactive).
For the compound `c1nnc2c3c4c(sc3ncn12)CCC4`, the inhibition was 0.998% (inactive).
To `C=CCn1c(=N)n(CC(O)COc2ccc(OC)cc2)c2ccccc21` (stereo not given) belongs 0.106% (inactive); to `O=C(O)C1CC=C(Cl)CC1C(=O)NCc1ccccc1` (stereo not given), -4.83% (inactive); to `O=c1c2ccccc2oc2nc3n(c(=O)c12)CCCS3`, -1.25% (inactive).
The result for `Clc1ccccc1CSc1nnc(-c2ccco2)c(-c2ccco2)n1` reads -25.9% (inactive); that for `COc1ccc(C(=O)NCc2cn3ccccc3n2)cc1`, 8.6% (inactive); that for `CN1C(=O)c2ccc(NC(=O)c3c(F)c(F)c(F)c(F)c3F)cc2C1=O`, 2.43% (inactive).
The result for `COCCNC(=O)CN(C(=O)CCC(=O)Nc1cc(C)on1)c1ccc(C)cc1C` reads 11.4% (inactive); that for `CCOc1ccc(C(=O)Nc2cc(OC)ccc2OC)cc1`, -1.04% (inactive); that for `CCOC(=O)c1ccc(-c2ccc(C(=O)Nc3cccnc3)o2)cc1`, -8.16% (inactive).
`Cc1noc(/C=C/N(C)C)c1S(=O)(=O)N1CCCC(C(=O)NCc2ccco2)C1` (stereo not given): the inhibition was -8.56% (inactive).
To `O=C(O)[C@@H]1CCCN1c1ncnc2sc3c(c12)CCC3` belongs 1.46% (inactive); to `CCN(CCCCOC(=O)c1ccc(OC)c(OC)c1)C(C)Cc1ccc(OC)cc1` (stereo not given), -19.9% (inactive); to `CCCOc1ccc(C2C(C(=O)c3ccc(C)o3)=C(O)C(=O)N2CCCn2ccnc2)cc1` (stereo not given), -1.79% (inactive).
To `CC(=O)N1CCC(C(=O)Nc2nc(-c3ccccc3)ns2)CC1` belongs -5.67% (inactive); to `COc1ccc(NS(=O)(=O)c2ccc(NC(C)=O)cc2)cc1OC`, -8.27% (inactive).
To `CCC(=O)Nc1cccc(NC(=O)CSc2nnnn2C2CCCC2)c1` belongs -2.8% (inactive).
In the case of `O=C(CN1C(=O)C2C3C=CC(C3)C2C1=O)NCCc1ccccc1Cl` (stereo not given), the inhibition is -3.46% (inactive).
On to `O=C(CC(NS(=O)(=O)c1ccc(Cl)cc1)c1ccco1)NC1CCCC1` (stereo not given), for which the inhibition was -20.3% (inactive).
To `Fc1cc(F)c2nc(N3CCOCC3)sc2c1` belongs 0.504% (inactive); to `Cc1ccc(NC(=O)CN2CCC3(O)CCCCC3C2c2ccc3c(c2)OCO3)c(C)c1` (stereo not given), 5.36% (inactive); to `CC1CCCCC1NC(=O)CSc1nnc(N)s1` (stereo not given), -11.7% (inactive).
Consider `CC1(N2CCOCC2)CC2(O)C(=[N+]1[O-])CCc1nonc12` (stereo not given), for which the inhibition was -12.9% (inactive).
With `COc1ccc(OC)c(C2N(c3ccccn3)C(=O)C3CCCN32)c1` (stereo not given), the inhibition was 6.93% (inactive).
With `CCCCSc1nnc(-c2ccc(C)cc2)o1`, the inhibition is -7.53% (inactive).
The result for `C=CCNC(=O)CSc1nc2sc(C)c(C)c2c(=O)[nH]1` reads -5.03% (inactive); that for `COc1ccc(-c2noc(-c3cccc(OC)c3OC)n2)cc1OC`, -12.3% (inactive).
To `COc1ccc(C(=O)NCCc2ccc(S(N)(=O)=O)cc2)cc1OC` belongs -4.01% (inactive); to `O=C(Cc1ccccc1)n1nc(-c2ccccc2)nc1NCc1ccco1`, -11.6% (inactive).
Take `CCOC(=O)N1CCN(CC(=O)n2c(C)c(C)c3ccccc32)CC1`: the inhibition was -1.72% (inactive).
The result for `Cc1ccc(C)c(N(CC(=O)NCc2ccco2)C(=O)CCC(=O)Nc2ccccn2)c1` reads 0.139% (inactive).
To `CCCc1cc(=O)oc2c(C)c(O)c(CN3CCCCC3)cc12` belongs -7.47% (inactive); to `Cc1ncc(CC(=O)n2cc(C(=O)c3cc(Cl)ccc3O)cn2)s1`, -7.5% (inactive); to `NC(=O)C1CC=CCC1C(=O)OCC(Cl)=C(Cl)Cl` (stereo not given), -7.55% (inactive).
The result for `O=C(Nc1nc2cc3c(cc2s1)OCCO3)c1cccc(S(=O)(=O)N2CCOCC2)c1` reads -3.84% (inactive); that for `Cc1noc(C)c1C(=O)NC(C)c1ccc2c(c1)OCO2` (stereo not given), -2.76% (inactive); that for `O=C1CCCc2c1[nH]c1ccc(Br)cc21`, 5.28% (inactive).
On to `CC(=O)c1cc2c(cc1N)OCO2`, for which the inhibition is 5.42% (inactive).
To `CCn1c(SCC(=O)Nc2ccccc2F)nc2c(c1=O)SC(C)C2` (stereo not given) belongs -15.6% (inactive).
To `COCCNC(=O)CSc1nc2c(n1-c1ccccc1)CCCC2` belongs -0.327% (inactive).
To `Cc1nc2c(-c3ccccc3)c(C)[nH]n2c(=O)c1Cl` belongs -4.09% (inactive); to `O=S(=O)(Nc1ccccc1N1CCOCC1)c1ccc(Cl)s1`, -16% (inactive); to `COC(=O)c1c(NC(=O)c2cccs2)sc2c1CCCC2`, -11.6% (inactive).
`COc1cccc(N(C(=O)c2ccn[nH]2)C2(C(=O)Nc3c(C)cccc3C)CCCCC2)c1`: the inhibition was 4.58% (inactive).
The result for `O=C(CSc1nnc(-c2cccnc2)n1Cc1ccco1)c1ccc(Cl)c(Cl)c1` reads 8.97% (inactive); that for `O=S(=O)(c1ccc2ccccc2c1)N1CCN(S(=O)(=O)N2CCOCC2)CC1`, -4.37% (inactive).
To `COc1ccc(Cl)cc1NC(=O)c1oc(C)nc1C` belongs -1.12% (inactive); to `CC1CN(C2CCN(C(=O)COc3ccccc3)CC2)CC(C)O1` (stereo not given), -13.1% (inactive).
The result for `CCCOc1ccc(CN(CCO)CCO)cc1C(=O)OC` reads 1.99% (inactive); that for `CCOC(=O)N1CCC(NC(=O)CN2C(=O)COc3ccc(C(C)(C)C)cc32)CC1`, -4.53% (inactive); that for `COc1ccc(N2C(=O)CN=C2Nc2cccc(C)c2C)cc1OC`, -17.1% (inactive).
With `CC1OC2C(OC1C)N(S(C)(=O)=O)CCN2S(C)(=O)=O` (stereo not given), the inhibition is -4.42% (inactive).
To `CC1(C)CC(=O)C=C(NCCCNC2CCCCC2)C1` belongs -12.2% (inactive); to `COc1cc(-c2nc(S(=O)(=O)c3ccc(Cl)cc3)c(N(C)C)o2)cc(OC)c1OC`, -3.74% (inactive).
As to `C[N+]1(CCNC(=O)/C=N/O)CCCCC1`, the inhibition is 15.7% (inactive).
To `COc1ccc(S(=O)(=O)N(CCCN2CCCC2=O)Cc2cc3c(C)ccc(C)c3[nH]c2=O)cc1` belongs 4.58% (inactive); to `O=C(OCC(=O)c1cccs1)C1=COCCO1`, -13.5% (inactive).
To `O=C(Cn1c(-c2ccc(Cl)cc2)noc1=O)N1CCN(c2ccccc2F)CC1` belongs -5.95% (inactive); to `CNC(=O)c1nnn(-c2ccccc2)c1C(=O)NC`, 0.211% (inactive); to `COc1ccc(CCNC(=O)c2cc(-c3ccc4c(c3)OCO4)on2)cc1OC`, -4.69% (inactive).
To `CC(=O)Nc1ccn(Cc2c(F)cccc2Cl)n1` belongs -13% (inactive).
Turning to `Cc1cc(C(F)(F)F)nn1-c1nc(-c2ccco2)cc(C(F)(F)F)n1`, the inhibition was -12.3% (inactive).
Turning to `COc1cc(OC)c(C(=O)Nc2ccc(N(C)C)cc2)cc1OC`, the inhibition is 4.05% (inactive).
To `O=C(Nc1ccc(F)cc1)c1cccnc1N1CCOCC1` belongs 0.374% (inactive); to `O=C1c2ccccc2C(=O)N1CCc1nn[nH]n1`, 2.01% (inactive).
The result for `Cc1ccsc1C(C(=O)NC1CCCCC1)N(C(=O)Cc1cccs1)C1CC1` (stereo not given) reads 4.04% (inactive).
The result for `O=C(c1ccccc1)c1ccc2nc(N3CCCCC3)c3nncn3c2c1` reads -11.8% (inactive); that for `CCOC(=O)Cn1c(N)c(C(=O)OC)sc1=S`, -11% (inactive).
Regarding `COc1ccc(-c2nc3n(c2Br)CCC3)cc1`, the inhibition was 2.84% (inactive).
To `CCOC(=O)c1[nH]c2c(c1C)C(=O)CC(c1ccc(N(C)C)cc1)C2` (stereo not given) belongs -8.71% (inactive); to `Cn1c(=O)c2c(nc(SCC(=O)Nc3ccccc3N3CCCCC3)n2C)n(C)c1=O`, -12.6% (inactive); to `O=C(CN1C(=O)C2C3C=CC(C3)C2C1=O)NCC1COc2ccccc2O1` (stereo not given), -2.93% (inactive).
On to `CC(NC(=O)Nc1ccccc1)c1ccccc1` (stereo not given), for which the inhibition is -11.4% (inactive).
The result for `CCOc1ccc(CCNC(=O)C(CC)n2nc(C)n3c(cc4sccc43)c2=O)cc1OCC` (stereo not given) reads -12.3% (inactive); that for `CCOC(=O)c1sc2nc(CSCC(=O)OCc3ccc(C(=O)OC)o3)[nH]c(=O)c2c1C`, -1.69% (inactive).
The result for `O=C1NC(Nc2nc3ccccc3s2)(C(F)(F)F)C(=O)N1C1CCCCC1` (stereo not given) reads -0.883% (inactive).
Take `CCCN(CCC)C(=O)C1c2ccccc2Oc2ccccc21`: the inhibition was -5.87% (inactive).
Regarding `COC(=O)c1ccc(NC(=O)CN(c2ccc(C)cc2)S(=O)(=O)c2c(C)n[nH]c2C)cc1`, the inhibition was 5.5% (inactive).
